Results: PubChem BioAssay AID652061 (Broad Institute, 2013)
The list shows a part of the results. Activity calls are given as the source filed them.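 How the source made its calls: active means signal increase whose fitted curve reaches an absolute level of 40 at a concentration under 10 µM; inactive means activity opposite to the expected increase, or the rest.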

Test: start codon recognition fidelity modulators – S. cerevisiae, UUG firefly luciferase, cherry-pick, set 2, dose response (AID 652061);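 further: 0% = median DMSO signal and 100% = twice the DMSO signal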
Settings: max activity: measured here: max activity, test 2, at 38 µM, test 2, stronger effect = higher value unless noted

Row | Structure (SMILES) | max activity | outcome
1 | CCOC(=O)C(=Cc1ccccc1OC)C(=O)OCC | 9.08% [measured here: max activity, test 2, at 0.15 µM, test 2, stronger effect = higher value] | inactive
2 | CC1CCCN(S(=O)(=O)c2ccc(N(C(=O)c3cnccn3)C(C(=O)NC3CCCCC3)c3cccs3)cc2)C1 (configuration not stated) | -8.84% [measured here: max activity, test 2, at 0.05 µM, test 2, stronger effect = higher value] | inactive
3 | O=C(C1CCC1)N1C[C@H]2[C@@H](c3ccccc31)[C@@H](CO)N2C(=O)c1ccccc1F | 6.68% [at 0.035 µM, test 1, stronger effect = higher value] (inactive) | 
4 | C[C@@H]1CN([C@@H](C)CO)C(=O)c2cc(Br)cnc2O[C@@H]1CN(C)C(=O)C1CCCCC1 | -6.87% [at 0.9 µM, test 1, stronger effect = higher value] (inactive) | 
5 | c1ccc(-n2cccc2)c(N2CCCCC2)c1 | 8.5% [measured here: max activity, test 2, at 0.05 µM, test 2, stronger effect = higher value] | inactive
6 | O=C1N=C(N2CCc3ccccc3C2)S/C1=C\c1ccc(O)cc1 | 7.99% [measured here: max activity, test 2, at 12 µM, test 2, stronger effect = higher value] | inactive
7 | CC(C)C#Cc1ccc2c(c1)O[C@@H](CN(C)C(=O)CN(C)C)[C@@H](C)CN([C@H](C)CO)S2(=O)=O | -9.02% [at 0.3 µM, test 1, stronger effect = higher value] (inactive) | 
8 | CN1CCN(C(=O)/C(=C\c2cccs2)NC(=O)c2cccs2)CC1 | 13.1% | inactive
9 | CC(=O)Nc1ccccc1-c1cn(CC(=O)N2CCOCC2)nn1 | 8.61% [at 75 µM, test 1, stronger effect = higher value] (inactive) | 
10 | COCCCNC(=O)Cn1cc(C(=O)C2CC2)c2ccccc21 | -7.83% [measured here: max activity, test 2, at 1.35 µM, test 2, stronger effect = higher value] | inactive
11 | Cc1c(Nc2cc(N3CCCC(C)C3)c3nonc3c2[N+](=O)[O-])c(=O)n(-c2ccccc2)n1C (configuration not stated) | 9.02% | inactive
12 | Cc1ccc(F)cc1NC(=O)Cc1nn(C)c(=O)c2ccccc12 | -14.8% [measured here: max activity, test 2, at 12 µM, test 2, stronger effect = higher value] | inactive
13 | COc1ccc(CCN2C(=O)[C@@]3(Cc4ccccc42)c2ccccc2C(=O)N(Cc2ccccc2C(F)(F)F)[C@H]3c2ccc(CO)cc2)cc1 | 5.62% [at 26 µM, test 1, stronger effect = higher value] (inactive) | 
14 | COc1ccc(NC(=O)N(C)C[C@H]2OCCCC[C@@H](C)Oc3ccc(NC(=O)NC4CCCCC4)cc3C(=O)N([C@@H](C)CO)C[C@H]2C)cc1 | 8.38% [at 26 µM, test 1, stronger effect = higher value] (inactive) | 
15 | O=C(c1cccnc1)N1C[C@H]2[C@@H](c3ccccc31)[C@H](CO)N2C(=O)C1CC1 | 24.4% [at 0.035 µM, test 1, stronger effect = higher value] (inactive) | 
16 | CC1CCC(NC(=O)C2c3ccccc3C(=O)N2Cc2ccc3c(c2)OCO3)CC1 (configuration not stated) | -4.01% | inactive
17 | O=C(N[C@H]1CC[C@@H](CCNS(=O)(=O)Cc2ccccc2)O[C@H]1CO)c1ccccc1F | 8.33% [at 0.035 µM, test 1, stronger effect = higher value] (inactive) | 
18 | CCc1cccc(C)c1N(C(=O)Cn1c(CO)nc2ccccc21)C(C)COC (configuration not stated) | 6.66% [measured here: max activity, test 2, at 12 µM, test 2, stronger effect = higher value] | inactive
19 | C[C@@H]1CN([C@@H](C)CO)S(=O)(=O)c2ccc(C#Cc3ccc(F)cc3)cc2O[C@H]1CN(C)C(=O)NC1CCCC1 | 10% [at 2.85 µM, test 1, stronger effect = higher value] (inactive) | 
20 | CC(=O)N1CC(=O)N(CC(=O)Nc2ccc(Br)cc2)C1=S | 9.59% [measured here: max activity, test 2, at 1.35 µM, test 2, stronger effect = higher value] | inactive
21 | C#CCSc1nnc(-c2sc3ccccc3c2Cl)o1 | 6.33% [measured here: max activity, test 2, at 0.46 µM, test 2, stronger effect = higher value] | inactive
22 | Cc1onc(-c2ccc(Cl)cc2)c1-c1ccnn1S(=O)(=O)c1ccc(Cl)cc1 | 13.9% | inactive
23 | O=C(COc1ccc(Cl)cc1)NCc1nnc(SCC(=O)NCC2CCCO2)o1 (configuration not stated) | -8.21% [measured here: max activity, test 2, at 0.15 µM, test 2, stronger effect = higher value] | inactive
